Laboratory results taken from PubChem BioAssay (NCI).
The panel holds about 79,000 compounds, 15% with a hit somewhere; the sample as a whole holds those more often. Active and inactive are the calls of the source. Rule as the data show it: active = growth inhibition above about 70%; inactive = the rest.

Columns and labels:
[1] = NCI Yeast Anticancer Drug Screen. Data for the rad52 strain (AID 147);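 also: 0% = growth of vehicle-treated control cultures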; details: S. cerevisiae rad52 mutant growth inhibition, active compounds read high
How it was run: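 Here a repair-compromised yeast strain receives each compound; its growth is then quantified and normalised to vehicle-only controls.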

[2] = NCI Yeast Anticancer Drug Screen. Data for the wt1 strain (AID 149);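 also: 0% = growth of vehicle-treated wt1 cultures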; details: S. cerevisiae wt1 strain (SPY 50644) growth inhibition, active compounds read high
How it was run: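 Measured: growth of wt1 yeast under compound versus vehicle treatment, reported as inhibition.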

[3] = NCI Yeast Anticancer Drug Screen. Data for the rad50EPP+ strain (AID 151);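 also: 0% = growth of vehicle-treated control cultures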; details: S. cerevisiae rad50 mutant strain, active compounds read high
How it was run: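 Read-out is yeast growth inhibition relative to vehicle; cells used were the rad50EPP+ strain.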

[4] = NCI Yeast Anticancer Drug Screen. Data for the mgt1 strain (AID 153); details: S. cerevisiae mgt1 mutant growth inhibition, active compounds read high
How it was run: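 Measured: inhibition of mgt1 yeast growth by compound, normalized to vehicle-treated cultures.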

[5] = NCI Yeast Anticancer Drug Screen. Data for the rad50 strain (AID 155);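 also: 0% = growth of vehicle-only cultures of the same strain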; details: S. cerevisiae rad50 strain growth inhibition, active compounds read high
How it was run: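 Growth of the mutant yeast was measured after compound exposure and referenced to vehicle-treated cultures.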

[6] = NCI Yeast Anticancer Drug Screen. Data for the mec2-1 strain (AID 157); details: S. cerevisiae mec2-1 strain, active compounds read high
How it was run: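 Using mec2-1 yeast: add compound, measure growth, express inhibition versus vehicle-treated cultures.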

[7] = NCI Yeast Anticancer Drug Screen. Data for the rad14 strain (AID 159);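 also: 0% = growth of vehicle-treated control cultures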; details: S. cerevisiae rad14 strain growth inhibition, active compounds read high
How it was run: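 Here, inhibition of yeast growth was measured after compound exposure, using a strain with a genetic defect in DNA damage repair and vehicle-treated cultures as the reference.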

[8] = NCI Yeast Anticancer Drug Screen. Data for the CLN2oe strain (AID 163);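 also: 0% = growth of vehicle-only control cultures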; details: S. cerevisiae CLN2oe strain, active compounds read high
How it was run: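 Whole-cell yeast growth assay. A strain engineered for altered cell-cycle control received compound, and inhibition relative to vehicle-treated cultures was recorded.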

[9] = NCI Yeast Anticancer Drug Screen. Data for the cln2 rad14 strain (AID 165);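 also: 0% = growth equal to vehicle treated cultures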; details: S. cerevisiae cln2 rad14 strain, active compounds read high
How it was run: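 Yeast strain cln2 rad14, bearing defects in cell cycle control and DNA repair, serves as the test system; values reflect growth inhibition compared with vehicle.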

[10] = NCI Yeast Anticancer Drug Screen. Data for the bub3 strain (AID 167); details: S. cerevisiae bub3 mutant strain, active compounds read high
How it was run: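 Whole-cell yeast assay. The mutant strain was incubated with compounds, and growth inhibition was determined by comparison with vehicle-treated cells.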

[11] = NCI Yeast Anticancer Drug Screen. Data for the wt2 strain (AID 169);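 also: 0% = growth of vehicle-treated yeast cultures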; details: S. cerevisiae wt2 strain growth inhibition, active compounds read high
How it was run: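 Treated yeast vs. vehicle-treated yeast: growth inhibition determined.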

[12] = NCI Yeast Anticancer Drug Screen. Data for the mlh1 strain (AID 171);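 also: 0% = growth of vehicle-treated control cultures of the same strain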; details: S. cerevisiae mlh1 strain growth inhibition, active compounds read high
How it was run: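 A yeast strain with a defined genetic lesion serves as the test organism. Cultures receive compound or vehicle, and growth is measured.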

[13] = NCI Yeast Anticancer Drug Screen. Data for the sgs1 strain (AID 173);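 also: 0% = growth of vehicle-only control cultures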; details: S. cerevisiae sgs1 mutant, active compounds read high
How it was run: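 A genetically defined yeast mutant is incubated with the test compound, and its growth is compared to that of the same strain given vehicle.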

[14] = NCI Yeast Anticancer Drug Screen. Data for the mlh1 rad18 strain (AID 175); details: S. cerevisiae mlh1 rad18 strain growth inhibition, active compounds read high
How it was run: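 Steps: expose repair-defective yeast to compound; measure growth; express inhibition against vehicle-treated controls.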

[15] = NCI Yeast Anticancer Drug Screen. Data for the rad18 strain (AID 177); details: S. cerevisiae rad18 mutant growth inhibition, active compounds read high
How it was run: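 Measured value is growth inhibition of a yeast strain bearing a DNA repair alteration, referenced to vehicle-treated cells.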

[16] = at 5.0 µM (retest, dose inferred, filed as 0.5)
[17] = at 50.0 µM (retest, dose inferred, filed as 5.0)

Measured: growth inhibition

Nc1cccc(-c2cc[cH-]c2)c1.[Fe+2].c1cc[cH-]c1
inactive: [1]; at 1.2 µM -2% | [1]; at 3.7 µM 6% | [1]; at 11.0 µM 15% | [1]; at 33.0 µM 39% | [2]; at 1.2 µM -1% | [2]; at 3.7 µM -3% | [2]; at 11.0 µM -3% | [2]; at 33.0 µM 2% | [2]; at 100.0 µM 50% | [3]; at 1.2 µM -1% | [3]; at 3.7 µM 9% | [3]; at 11.0 µM 21% | [3]; at 33.0 µM 20% | [4]; at 1.2 µM -4% | [4]; at 3.7 µM -3% | [4]; at 11.0 µM -2% | [4]; at 33.0 µM 4% | [5]; at 1.2 µM -3% | [5]; at 3.7 µM 3% | [5]; [16] -14% | [5]; at 11.0 µM 16% | [5]; at 33.0 µM 35% | [5]; [17] 15% | [5]; at 50.0 µM 35.5% | [6]; at 1.2 µM -2% | [6]; at 3.7 µM -3% | [6]; [16] -18% | [6]; at 11.0 µM -3% | [6]; at 33.0 µM 3% | [6]; [17] -10% | [6]; at 50.0 µM 38.5% | [7]; at 1.2 µM 0% | [7]; at 3.7 µM 6% | [7]; at 11.0 µM 14% | [7]; at 33.0 µM 25% | [8]; at 1.2 µM -11% | [8]; at 3.7 µM -5% | [8]; at 11.0 µM -6% | [8]; at 33.0 µM -1% | [8]; at 100.0 µM 64% | [9]; [16] -8% | [9]; [17] 9% | [9]; at 50.0 µM 17.6% | [10]; at 1.2 µM 6% | [10]; at 3.7 µM 6% | [10]; [16] 5% | [10]; at 11.0 µM 7% | [10]; at 33.0 µM 27% | [10]; [17] 68% | [10]; at 50.0 µM 58.2% | [11]; at 1.2 µM 6% | [11]; at 3.7 µM 4% | [11]; at 11.0 µM 9% | [11]; at 33.0 µM 3% | [12]; at 1.2 µM -3% | [12]; at 3.7 µM 2% | [12]; at 11.0 µM 8% | [12]; at 33.0 µM 23% | [13]; at 1.2 µM -10% | [13]; at 3.7 µM -30% | [13]; at 11.0 µM 11% | [13]; at 33.0 µM 54% | [14]; [16] -21% | [14]; [17] 39% | [14]; at 50.0 µM 55.5% | [15]; at 1.2 µM -4% | [15]; at 3.7 µM 7% | [15]; at 11.0 µM 26% | [15]; at 33.0 µM 50%
active: [1]; at 100.0 µM 95% | [3]; at 100.0 µM 76% | [4]; at 100.0 µM 93% | [5]; at 100.0 µM 96% | [6]; at 100.0 µM 79% | [7]; at 100.0 µM 96% | [10]; at 100.0 µM 86% | [11]; at 100.0 µM 95% | [12]; at 100.0 µM 96% | [13]; at 100.0 µM 99% | [15]; at 100.0 µM 97%

COc1ccc2nc3cccc([N+](=O)[O-])c3c(NCCNCCN(C)C)c2c1
inactive: [1]; at 1.2 µM -4% | [1]; at 3.7 µM -3% | [1]; at 11.0 µM -6% | [1]; at 33.0 µM -4% | [1]; at 100.0 µM 2% | [2]; at 1.2 µM -3% | [2]; at 3.7 µM -2% | [2]; at 11.0 µM -2% | [2]; at 33.0 µM -1% | [2]; at 100.0 µM 3% | [3]; at 1.2 µM -4% | [3]; at 3.7 µM 0% | [3]; at 11.0 µM 0% | [3]; at 33.0 µM -4% | [3]; at 100.0 µM 3% | [4]; at 1.2 µM 0% | [4]; at 3.7 µM -3% | [4]; at 11.0 µM 20% | [4]; at 33.0 µM -3% | [4]; at 100.0 µM 5% | [5]; at 1.2 µM -4% | [5]; at 3.7 µM -5% | [5]; [16] 29% | [5]; at 11.0 µM -12% | [5]; at 33.0 µM -4% | [5]; at 100.0 µM 1% | [6]; at 1.2 µM 2% | [6]; at 3.7 µM -1% | [6]; [16] 5% | [6]; at 11.0 µM 2% | [6]; at 33.0 µM -1% | [6]; at 100.0 µM 8% | [7]; at 1.2 µM -2% | [7]; at 3.7 µM -2% | [7]; at 11.0 µM 0% | [7]; at 33.0 µM 1% | [7]; at 100.0 µM 4% | [8]; at 1.2 µM -1% | [8]; at 3.7 µM -2% | [8]; at 11.0 µM -11% | [8]; at 33.0 µM 3% | [8]; at 100.0 µM 12% | [9]; [16] 32% | [10]; at 1.2 µM -5% | [10]; at 3.7 µM 4% | [10]; [16] -33% | [10]; at 11.0 µM 3% | [10]; at 33.0 µM -5% | [10]; [17] 50% | [10]; at 50.0 µM -5.3% | [10]; at 100.0 µM -5% | [11]; at 1.2 µM -2% | [11]; at 3.7 µM -4% | [11]; at 11.0 µM -3% | [11]; at 33.0 µM -3% | [11]; at 100.0 µM 1% | [12]; at 1.2 µM -4% | [12]; at 3.7 µM -4% | [12]; at 11.0 µM -1% | [12]; at 33.0 µM -3% | [12]; at 100.0 µM 3% | [13]; at 1.2 µM -1% | [13]; at 3.7 µM -1% | [13]; at 11.0 µM 0% | [13]; at 33.0 µM -1% | [13]; at 100.0 µM 2% | [14]; [16] 55% | [14]; at 50.0 µM 66.5% | [15]; at 1.2 µM -5% | [15]; at 3.7 µM -3% | [15]; at 11.0 µM -4% | [15]; at 33.0 µM 3% | [15]; at 100.0 µM 6%
active: [5]; [17] 97% | [5]; at 50.0 µM 74.7% | [6]; [17] 97% | [6]; at 50.0 µM 73% | [9]; [17] 99% | [9]; at 50.0 µM 77.7% | [14]; [17] 96%
